From PubChem BioAssay AID488835 (Broad Institute, 2010)
The whole screen tested about 1,400 compounds, of which about 140 (10%) were called active.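 The calls were made as follows: active = Half-maximal inhibitory dose from the fit at or below ten times the top valid tested dose; inconclusive = Invalid fit, or flat curve showing 30 to 70% inhibition; inactive = the rest.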 The list is a sample of the results. Results with a measured potency or affinity are listed apart.

What follows are molecules tested against Lysine-specific demethylase 4C (Homo sapiens) (UniProt Q9H3R0) (assay: inhibition of JMJD2C H3K9me3 demethylation – biochemical, DELFIA europium, cherry-picked samples, dose response (AID 488835;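 also: signal is the H3K9me2 demethylation product detected by a dimethyl-specific antibody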)). Details: GST-JMJD2C(1-420); series mostly up to 6 µM; activity change, negative = inhibition: at the top concentration.
Lysine-specific demethylase 4C (Homo sapiens), sequence (Q9H3R0 1-420 limits assumed): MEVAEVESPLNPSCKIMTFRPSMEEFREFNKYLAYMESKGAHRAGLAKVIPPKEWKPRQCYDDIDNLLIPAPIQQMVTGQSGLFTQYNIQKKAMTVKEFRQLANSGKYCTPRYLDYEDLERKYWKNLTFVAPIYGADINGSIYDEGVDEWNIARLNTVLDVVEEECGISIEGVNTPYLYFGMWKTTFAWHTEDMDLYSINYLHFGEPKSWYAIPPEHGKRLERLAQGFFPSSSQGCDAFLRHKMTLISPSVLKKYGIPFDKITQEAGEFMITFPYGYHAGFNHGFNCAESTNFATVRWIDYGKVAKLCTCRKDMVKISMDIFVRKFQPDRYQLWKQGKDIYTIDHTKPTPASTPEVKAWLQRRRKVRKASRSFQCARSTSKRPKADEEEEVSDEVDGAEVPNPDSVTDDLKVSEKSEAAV

Activity change, negative = inhibition, inactive:
CCCc1cc(=O)[nH]c(SCC(=O)Nc2cc(S(=O)(=O)N(CC)c3ccccc3)ccc2Cl)n1 1.6%
Cc1ccc(C(=O)Nc2sc3c(c2C(=O)O)CCCC3)o1 1.03%
CN(C)CCCN1C(=O)C(=O)/C(=C(/O)c2ccncc2)C1c1ccccc1 (centres undefined) 10.2%
Cc1cc(C(=O)OCc2nnc(-c3ccccc3)o2)c(C)n1-c1ccccc1 -4.32%
COc1ccc(C(=O)OCC(=O)c2ccccc2)cc1S(=O)(=O)N1CCOCC1 6.12%
Cc1ccc(C2CC(c3cccc(Br)c3)Nc3nnnn32)cc1 (centres undefined) 0.226%
Cc1cc(N(CN2CCCC2=O)C(=O)c2ccc(F)cc2)no1 3.57%
COC(=O)[C@]1(C)N[C@H](CN(C)C(=O)NC(C)C)[C@@H]2C(=O)N(Cc3ccccc3)C(=O)[C@@H]21 0.422%
COc1ccc(NC(=O)Nc2ccc3c(c2)C(=O)N([C@H](C)CO)C[C@H](C)[C@@H](CN(C)S(=O)(=O)c2cccs2)O3)cc1 8.17%
CC(C)NC(=O)Nc1ccc2c(c1)C(=O)N([C@H](C)CO)C[C@@H](C)[C@@H](CN(C)C(=O)NC1CCCCC1)O2 1.53%
CCCn1nnnc1SCC(=O)NNC(=O)c1ccco1 -3.08% [at 1.6 µM]
CCCn1c(SCC(=O)Nc2c(C)cccc2CC)nnc1C(C)C 7.38%
Cc1cc(OC(=O)N2CCOCC2)cc(C)c1Cl 3.18%
CC1CN(Cc2ccccc2)c2nc3c(c(=O)n(C)c(=O)n3C)n2C1 (centres undefined) 4.53%
OC1(c2cccc(F)c2)CCN(Cc2ccncc2)CC1 4.04%
CCOC(=O)CNC(=O)CNC(=O)c1ccc(OC)cc1 0.278%
COc1ccc(CCC(=O)Nc2sccc2C#N)cc1 -2.95%
COc1ccc(CCNC(=O)COC(=O)c2ccc(Br)o2)cc1 1.54%
COc1cc(-c2nc(-c3cccc(C)c3)no2)cc(OC)c1OC -3.71%
Cc1[nH]n2c(=O)c3c(nc2c1-c1ccccc1)CCCC3 -5.83%
CCOC(=O)C1=C(c2ccccc2)NC(=O)NC1c1ccc(O)c(OCC)c1 (centres undefined) 0.617%
CCOC(=O)C1=C(C)NC(=O)NC1c1ccc(Br)s1 (centres undefined) -6.07%
O=C(c1cccc(-n2cccc2)c1)N1CCN(S(=O)(=O)c2c(F)cccc2F)CC1 -0.611%
CC(=O)N1CCN(c2ccc([N+](=O)[O-])c(-n3nc(C)cc3C)c2)CC1 3.15%
Cc1ccc(S(=O)(=O)NC(=O)NC(C)Cc2ccccc2)cc1 (centres undefined) 0.87%
COc1ccc(NC(=O)N(C)C[C@H]2Oc3c(NS(=O)(=O)c4cn(C)cn4)cccc3C(=O)N([C@H](C)CO)C[C@@H]2C)cc1 3.1%
Nc1ncnc2c1ncn2[C@@H]1O[C@H](CNCC#Cc2ccccc2)[C@@H](O)[C@H]1O 2.42%
C=CCn1c(O)c(N=Nc2ccccc2C)c2ccccc21 -0.66%
C=CCn1c(-c2cccc3ccccc23)n[nH]c1=S -0.0654%
c1ccn2c(SCc3cn4ccsc4n3)nnc2c1 4.63%
CCOc1cccc(C2C(C(=O)c3ccco3)=C(O)C(=O)N2Cc2ccncc2)c1 (centres undefined) -1.49%
CCC(C)(C)NC(=O)C(c1cccn1C)N(Cc1ccc(OC)cc1)C(=O)Cn1nnc2ccccc21 (centres undefined) 1.52%
O=C(Oc1cccc(NC(=O)c2ccco2)c1)c1cccc(S(=O)(=O)N2CCCC2)c1 0.126%
Cc1cc(-n2c(SCC(=O)NCc3cccs3)nc3n[nH]c(C)c3c2=N)ccc1Cl 4.17%
O=c1[nH]c(S)nc2sc3c(c12)CCCC3 -1.73%
CCOC(=O)C1=C(C)NC2=C(C(=O)CCC2)C1c1coc2ccccc2c1=O (centres undefined) 2%
CCOc1cc(CN2CCN(CCc3ccccc3)C(CCO)C2)ccc1OC (centres undefined) 4.52%
COc1ccc(CCNC(=O)c2ccccc2Cl)cc1OC 3.52%
CCc1ccc(NC(=O)N(CCN2CCOCC2)C2CCN(C(C)=O)CC2)cc1 3.77%
Cc1nnc(SCc2nnc(-c3ccccc3)o2)n(N)c1=O -1.28%
COc1ccc(NC(NC(=O)c2cccnc2)C(Cl)(Cl)Cl)cc1 (centres undefined) 0.574%
CCCC(=O)Nc1nn(C)c2nc3c(C)cccc3cc12 -4.26%
O=C(COc1ccc(NC(=O)c2ccccc2)cc1)c1ccccc1 2.44%
C[C@@H]1CC[C@]2(C(=O)O[C@@H]3O[C@H](CO)[C@@H](O)[C@H](O)[C@H]3O)CC[C@]3(C)C(=CCC4[C@@]5(C)C[C@@H](O)[C@H](O)[C@@](C)(C(=O)O[C@@H]6[C@H](O)C[C@@]7(C)C(CC[C@]8(C)C7CC=C7[C@H]9[C@](C(=O)O[C@@H]%10O[C@H](CO)[C@@H](O)[C@H](O)[C@H]%10O)(CC[C@@H](C)[C@@]9(C)O)CC[C@]78C)[C@@]6(CO)C(=O)O)C5CC[C@]43C)[C@@H]2[C@]1(C)O (some centres undefined) 8%
Cc1cccc(C(=O)NCC(c2ccco2)N2CCc3ccccc32)c1 (centres undefined) 4.14%
COc1ccc(Nc2ncnc3sc(-c4ccccc4)cc23)cc1OC 0.937%
COc1ccccc1Cc1nnc(NC(=O)C2CCN(C(=O)c3ccco3)CC2)s1 3.52%
CCN(C[C@H]1N[C@@](C)(C(=O)OC)[C@H]2C(=O)N(C)C(=O)[C@@H]12)C(=O)Nc1ccc(C)cc1 0.134%
CCCCN(CC)S(=O)(=O)c1ccc(C(=O)Nc2nnc(COC)o2)cc1 3.36%
O=C(NCc1cccc(Cl)c1)c1ccc2c(c1)OCO2 2.71%
Cc1cc(C)nc(NC(N)=NC(C)c2ccccc2)n1 (centres undefined) -7.76%
CCn1c(O)c(N=NC2=NC(=O)CS2)c2ccccc21 0.856%
O=C(CCSCc1ccccc1F)NCCc1ccccc1 9.82%
Cc1noc(C)c1S(=O)(=O)N(C)C[C@H]1Oc2c(NC(=O)Nc3ccc(C(F)(F)F)cc3)cccc2C(=O)N([C@H](C)CO)C[C@@H]1C -5.65%
Cc1ccc(C(=O)N2CCN(c3ccc(Cl)cc3)CC2)cc1 1.79%
COc1cccc(NC(=O)CCN2C(=O)C3CC=CCC3C2=O)c1 (centres undefined) -8.52%
NC(=O)Cn1nc([N+](=O)[O-])nc1Oc1ccccc1F -7.81%
S=C(NCc1ccco1)Nc1cccc(Cl)c1 -6.24%
O=C(NCc1ccccc1)c1ccc2c(c1)OCCO2 1.89%
Cc1noc(C)c1NC(=O)Nc1cccc2c1O[C@H](CN(C)C(=O)Nc1ccc3c(c1)OCO3)[C@@H](C)CN([C@H](C)CO)C2=O 12.1%
Cc1[nH]n(-c2ccccc2)c(=O)c1N=Nc1nccs1 -6.11%
CCOC(=O)N1CCc2c(sc3nc4n(c(=O)c23)N=C(C)CS4)C1 -0.154%
COc1ccc(CN(Cc2nc3ccccc3c(=O)[nH]2)C(=O)NC2CCCCC2)cc1 -0.777%
NC(=O)C1CCN(C(=O)c2ccc(Oc3cc(Cl)cc(Cl)c3)o2)CC1 -2.91%
COc1ccccc1-n1cnnc1SCC(=O)Nc1ncc(Cl)cc1Cl -7.89% [at 1.6 µM]
O=C(COC(=O)c1ccc(O)cc1)Nc1ccc(Cl)cc1 0.856%
COc1ccccc1NC(=O)c1cccs1 -1.1% [at 1.6 µM]
COc1ccccc1NC(=O)COC(=O)/C=C/c1cccs1 6.16%
O=[N+]([O-])c1cc(Cl)ccc1Nc1ccccc1 2.42%
CC(=O)Nc1ccc(NC(=O)C2CCN(C(=O)c3cccs3)CC2)cc1 -11.3%
O=C(NCC1CCCO1)C(c1ccc(F)cc1)N(CCCN1CCOCC1)C(=O)c1ccc(-c2ccccc2)[nH]1 (centres undefined) 10.5%
COCCn1c(C(C)C)nc2sc3ccccc3c(=O)c2c1=O 5.81%
COC(=O)CNS(=O)(=O)c1ccc(C)cc1 2.24%
COC(=O)[C@]1(C)N[C@H](CN(C)C(=O)Nc2ccc(C)cc2)[C@@H]2C(=O)N(Cc3ccccc3)C(=O)[C@@H]21 3.23%
